In PubChem BioAssay AID1578 (Sanford-Burnham Center for Chemical Genomics, 2009):
Among all 290,000 compounds or so, about 3,000 (1%) were called active. For the sample, actives were picked, then their nearest neighbours and some compounds at random. Values without a mark were called inactive. Cut-off read from the data, not from the text of the source: active = inhibition mostly above about 36% (no sharp cut-off); inactive = mostly below about 34%.

Assay: inhibition of NOD1-driven NF-kB reporter – cell-based, luminescence, uHTS, primary screen (AID 1578);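 note: HEK-293T reporter cells stimulated with the NOD1 agonist gamma-tri-DAP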
Conditions: NOD1-driven NF-kB luciferase reporter cells, at 4 µM, stronger effect = higher value

Row | Compound | inhibition
1 | O=C(CSCc1ccc(Cl)cc1)Nc1ccccc1O | -40%
2 | CCOc1ncccc1C(=O)N1CCN(C(c2ccccc2)c2ccccc2)CC1 | -13%
3 | COc1ccccc1N1CCN(C(=O)C(C)N(c2ccc(C)cc2)S(C)(=O)=O)CC1 (configuration not stated) | -7.9%
4 | Nc1ncnc(NC2CCS(=O)(=O)C2)c1[N+](=O)[O-] (configuration not stated) | 11.8%
5 | CCC(=O)Nc1cc(ON=C(C)C)cc([N+](=O)[O-])c1 | -24.6%
6 | CCOC(=O)C(=Cc1cn(C)c2ccc(S(=O)(=O)N(C)C)cc12)C(=O)OCC | 29.1%
7 | COc1cc2ncnc(NCc3cccc(Cl)c3)c2cc1OC | 44.2%
8 | CCOC(=O)C(Cc1ccccc1)NC(=O)CNC(C)=O (configuration not stated) | -11.4%
9 | Cc1cc(C)c2c(N)c(C(=O)NN)sc2n1 | -9.3%
10 | COc1ccccc1Nc1nc(N)nc(CN2CCCCC2)n1 | -0.3%
11 | COCc1[nH]nc2c1C(c1ccc(OC)c(OC)c1)C(C#N)=C(N)O2 (configuration not stated) | -5.1%
12 | Cc1cccc(N=c2oc3cc(O)ccc3cc2C(N)=O)c1 | 44.6%
13 | N#C/C(=C(/O)c1cc2ccccc2o1)c1nc2ccccc2s1 | 65.8% (active)
14 | O=C(C1=NNCC1c1ccccc1)C1OC1c1ccccc1 (configuration not stated) | 15.8%
15 | COC(=O)c1cc(C)nc2c1C(=O)C(=O)C=C2N1CCOCC1 | -6.2%
16 | Clc1ccccc1OCCCOc1cccc2cccnc12 | -0.6%
17 | CN(Cc1ccccc1)c1ncnc2sccc12 | 32.5%
18 | CC12CN3CCN(CC(C3)C1(O)CN1CCOCC1)C2 (configuration not stated) | -10.8%
19 | CCCCc1nn2c(N)c(/C=C3\C=Nc4ccccc43)c(=O)nc2s1 | 79.1% (active)
20 | COc1cccc(-n2c([S-])c(C(=O)Nc3ccc(C(F)(F)F)cc3)[n+]3ccccc23)c1 | -8.9%
21 | O=C(Nc1cccc(-c2nnc(-c3ccccc3)o2)c1)C1CCCCC1 | 30.6% (active)

Row | Compound | inhibition
22 | COc1ccc(-c2[nH]c(-c3ccccc3)nc2SCC(=O)Nc2nccs2)cc1 | 82.4% (active)
23 | COc1ccc(NS(=O)(=O)c2ccc3oc(SC)nc3c2)cc1 | -2.9%
24 | CCCC(O)(CCC)C(=O)NN(C(=O)CCl)c1cccc(C)c1 | 75% (active)
25 | COc1cc(NC(=O)c2cnn3c(C(F)F)cc(C4CC4)nc23)c(OC)cc1Cl | -21.7%
26 | COc1ccc(-n2c(C)cc(C(=O)CCl)c2C)cc1 | 39.1%
27 | O=C(Nc1cc(S(=O)(=O)N2CCOCC2)ccc1N1CCOCC1)C1CCCO1 (configuration not stated) | -32.9%
28 | COC(=O)C(Cc1ccccc1)NC(=O)c1cccc(S(=O)(=O)N(C)C)c1 (configuration not stated) | -41.3%
29 | CCCCCCN1C=CC(=C2C(=O)c3ccccc3C2=O)C=C1 | 80.8% (active)
30 | COc1ccc(C2NC(=O)CCC2[N+](=O)[O-])cc1 (configuration not stated) | -17.7%
31 | O=C(O)Cc1ccc(O)c(O)c1 | -0.7%
32 | COc1ccc(Cl)cc1NC(=O)CCc1nnc2ccc(N3CCN(C)CC3)nn12 | 58% (active)
33 | CC(C)(C)c1ccc(C(=O)Nc2ccc(CC(=O)O)cc2)o1 | 76.3% (active)
34 | COc1ccc(CCNC(=O)CSc2ccc(-c3ccco3)nn2)cc1OC | -15.4%
35 | Cc1cc(C)nc(N(C#N)S(=O)(=O)c2ccccc2)n1 | 9.1%
36 | CCCCCCNC(=O)CCc1nc2cccnc2n1Cc1ccc(OC)cc1 | -10.4%
37 | O=C(c1ccco1)N1CCN(Cc2nnc(-c3cccc(Br)c3)o2)CC1 | 37.7%
38 | Cc1nc2ccc3[nH]snc3c2n1 | 20.2%
39 | CC1CN(S(=O)(=O)c2cccs2)CC(C)O1 (configuration not stated) | 34.6% (active)
40 | CCN(CC)C(=O)CSc1nc2ccccc2c(=O)n1OC(C)C | 8%
41 | O/N=C/c1ccccc1Oc1ccccc1 | 22.6%
42 | CCC(=O)Nc1cccc(C2=NOC3(C2)C[C@H](C(N)=O)N(C(=O)Cc2ccc([N+](=O)[O-])cc2)C3)c1 (some centres not stated) | 0%

Row | Compound | inhibition
43 | COc1cc(/C=C2/SC(=O)NC2=O)ccc1OCc1ccccc1 | -38.4%
44 | Cc1nc(Cl)c2c(n1)NC(=O)CO2 | 0.5%
45 | CCCCOc1ccc(/C=C/C(=O)Nc2ccc([N+](=O)[O-])cc2C)cc1 | -22.5%
46 | COc1ccccc1NC(=O)C(=O)N/N=C/c1ccc([N+](=O)[O-])s1 | 74.8% (active)
47 | CC1=C(C)C(=O)C(CCCCC#CCCCC#CCO)=C(C)C1=O | -6.7%
48 | Cc1ccc(C)c(N2CCN(C(=O)CCS(=O)(=O)c3cccc4nonc34)CC2)c1 | 1.8%
49 | Cc1ccc2cc(C#N)c(NCCNC(=S)NCCCN(C)C)nc2c1C | -23.4%
50 | C=CCNC(=O)c1ccc2c(=O)n(CCCN3CCCC3=O)c(=S)[nH]c2c1 | -17.5%
51 | O=S(=O)(c1cccs1)N1CCN(S(=O)(=O)c2cccs2)CC1 | -16.1%
52 | Cc1ccc(C2C3C(=O)N(c4ccc(C)cc4)C(=O)C3N3CCCN23)cc1 (configuration not stated) | -7.6%
53 | COc1cccc2c(Nc3ccccc3C)cc(C)nc12 | 6.4%
54 | CN1C2CCC1/C(=C\c1ccccc1)C(=O)/C2=C\c1ccccc1 | 36.3%
55 | Nc1ncc2c(n1)-c1cc(Cl)ccc1SC2 | -6.1%
56 | COc1cccc(/C=N/Nc2ccc([N+](=O)[O-])cc2)c1O | -2.8%
57 | CC(NC(=O)CSc1nc2ccc(N)cc2s1)c1ccccc1 (configuration not stated) | -0.6%
58 | CC(=O)c1cc2c(cc1NC(=O)CCn1cccc1)OCO2 | 5%
59 | COc1ccc(CCn2c(C)cc(C(=O)CSc3nnnn3-c3ccccc3)c2C)cc1OC | -55.4%
60 | CCC(c1nnc(SCC(=O)NC23CC4CC(CC(C4)C2)C3)o1)N(C)C (configuration not stated) | -5.8%
61 | O=C(N/N=C/c1ccccc1)c1ccc(-c2ccccc2)cc1 | -17.2%
62 | CCOC(=O)c1cc2c(nc1N)CCCC2 | 1.3%
